Reference: PubChem BioAssay (EPA / NIEHS)
Where “and” joins values, the source holds several entries; their conditions need not be identical. Equal values may be shown once. Some structures have more than one record in an assay (separate samples or runs), and their calls can disagree. Calls of active or inactive are those of the source. The calls were made as follows: active = hit-call score of the fitted dose curve at least 0.9, where 1 is the maximum; inactive = score below 0.9.

Read-out: Pselectin, SELP (gene 6403)
Assay: BSK_4H_Pselectin: BioMAP Diversity Plus: 4H Assay for Pselectin Biomarker Activity (AID 2283026)
Conditions: primary human endothelial cells (HUVEC); actives raise or lower the signal
Summary of the method: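 ELISA of surface P-selectin on HUVEC, 24 h after dosing, with parallel SRB staining (0.1% after 10% TCA fixation, 560 nm) for overt cytotoxicity. Activity fitted in both directions relative to DMSO.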
For `O=C(O)C(F)(F)C(F)(F)C(F)(F)C(F)(F)C(F)(F)C(F)(F)C(F)(F)C(F)(F)C(F)(F)C(F)(F)C(F)(F)C(F)(F)F`, the outcome was “inactive”.
With `O=S(=O)(O)C(F)(F)C(F)(F)C(F)(F)C(F)(F)C(F)(F)C(F)(F)C(F)(F)F` the outcome was “inactive”.
With `FC(F)(F)C(F)(F)C(F)(F)C(F)(F)CCI` the outcome was “inactive”.
In the case of `O=C(O)C(F)(F)C(F)(F)C(F)(F)C(F)(F)C(F)(F)C(F)(F)C(F)(F)C(F)(F)Cl`, the outcome is reported as “inactive”.
In the case of `Cc1ccc(S(=O)(=O)OCC(F)(F)C(F)(F)C(F)(F)C(F)(F)C(F)(F)C(F)F)cc1`, the outcome is reported as “inactive”.
With `FC(F)(F)C(F)(F)C(F)(F)CI` the outcome was “inactive”.
In the case of `O=C(O)C(F)(F)C(F)(F)C(F)(F)C(F)(F)F`, the outcome is reported as “inactive”.
For `Nc1ccc([N+](=O)[O-])cc1O`, the outcome was “inactive”.
With `FC(F)(F)C(F)(F)C(F)(F)C(F)(F)C(F)(F)CCI` the outcome was “inactive”.
With `O=C(O)C(F)(F)C(F)(F)C(F)(F)C(F)(F)C(F)(F)C(F)(F)C(F)(F)C(F)(F)C(F)(F)C(F)(F)C(F)(F)C(F)(F)C(F)(F)F` the outcome was “inactive”.
In the case of `CCCCCCCCCCCCCCCC[N+](C)(C)Cc1ccccc1`, the AC50 is reported as 4.62 µM (active).
In the case of `OCC(F)(F)C(F)(F)C(F)(F)F`, the outcome is reported as “inactive”.
With `O=C(O)C(F)(F)C(F)(F)F` the outcome was “inactive”.
With `CCc1c(Br)c(Br)c(Br)c(Br)c1Br` the outcome was “inactive”.
With `O=C(O)C(F)(OC(F)(F)C(F)(OC(F)(F)C(F)(F)C(F)(F)F)C(F)(F)F)C(F)(F)F` (stereo unspecified) the outcome was “inactive”.
With `Oc1ccc(Nc2ccccc2)cc1` the outcome was “inactive”.
For `C=CC(F)(F)C(F)(F)C(F)(F)C(F)(F)C(F)(F)C(F)(F)C(F)(F)C(F)(F)C=C`, the outcome was “inactive”.
In the case of `FC(F)(F)C(F)(F)C(F)(F)C(F)(F)C(F)(F)C(F)(F)C(F)(F)C(F)(F)F`, the outcome is reported as “inactive”.
For `N=C(N)C(F)(F)C(F)(F)C(F)(F)C(F)(F)C(F)(F)C(F)(F)C(F)(F)F`, the outcome was “inactive”.
In the case of `FC(F)(F)C(F)(F)C(F)(F)C(F)(F)C(F)(F)C(F)(F)CC1CO1` (stereo unspecified), the outcome is reported as “inactive”.

Read-out: not listed separately
Assay: BSK_4H_SRB: Viability Assessment in the BioMAP Diversity Plus: 4H Assay (AID 2283027);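 also: cells exposed to compound for 24 h before staining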;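 as to AC50: curves fitted both ways versus DMSO so AC50 may be loss or gain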
Conditions: primary human endothelial cells (HUVEC)
Summary of the method: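 HUVEC, 24 h post-dose; 10% TCA fix, 0.1% SRB stain, A560 nm. Total protein = overt cytotoxicity, parallel to biomarker read. Bidirectional fit vs DMSO baseline.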
With `O=C(O)C(F)(F)C(F)(F)C(F)(F)C(F)(F)C(F)(F)C(F)(F)C(F)(F)C(F)(F)C(F)(F)C(F)(F)C(F)(F)C(F)(F)F` the AC50 was 21.7 µM (active) and 18 µM (active).
With `O=S(=O)(O)C(F)(F)C(F)(F)C(F)(F)C(F)(F)C(F)(F)C(F)(F)C(F)(F)F` the outcome was “inactive”.
In the case of `FC(F)(F)C(F)(F)C(F)(F)C(F)(F)CCI`, the outcome is reported as “inactive”.
For `O=C(O)C(F)(F)C(F)(F)C(F)(F)C(F)(F)C(F)(F)C(F)(F)C(F)(F)C(F)(F)Cl`, the AC50 was 49.7 µM (active) and 52.2 µM (active).
In the case of `Cc1ccc(S(=O)(=O)OCC(F)(F)C(F)(F)C(F)(F)C(F)(F)C(F)(F)C(F)F)cc1`, the outcome is reported as “inactive”.
In the case of `FC(F)(F)C(F)(F)C(F)(F)CI`, the outcome is reported as “inactive”.
For `O=C(O)C(F)(F)C(F)(F)C(F)(F)C(F)(F)F`, the outcome was “inactive”.
For `Nc1ccc([N+](=O)[O-])cc1O`, the outcome was “inactive”.
In the case of `FC(F)(F)C(F)(F)C(F)(F)C(F)(F)C(F)(F)CCI`, the outcome is reported as “inactive”.
With `O=C(O)C(F)(F)C(F)(F)C(F)(F)C(F)(F)C(F)(F)C(F)(F)C(F)(F)C(F)(F)C(F)(F)C(F)(F)C(F)(F)C(F)(F)C(F)(F)F` the outcome was “inactive”.
In the case of `CCCCCCCCCCCCCCCC[N+](C)(C)Cc1ccccc1`, the AC50 is reported as 5.09 µM (active).
For `OCC(F)(F)C(F)(F)C(F)(F)F`, the outcome was “inactive”.
For `O=C(O)C(F)(F)C(F)(F)F`, the outcome was “inactive”.
In the case of `CCc1c(Br)c(Br)c(Br)c(Br)c1Br`, the outcome is reported as “inactive”.
With `O=C(O)C(F)(OC(F)(F)C(F)(OC(F)(F)C(F)(F)C(F)(F)F)C(F)(F)F)C(F)(F)F` (stereo unspecified) the outcome was “inactive”.
In the case of `Oc1ccc(Nc2ccccc2)cc1`, the outcome is reported as “inactive”.
In the case of `C=CC(F)(F)C(F)(F)C(F)(F)C(F)(F)C(F)(F)C(F)(F)C(F)(F)C(F)(F)C=C`, the outcome is reported as “inactive”.
In the case of `FC(F)(F)C(F)(F)C(F)(F)C(F)(F)C(F)(F)C(F)(F)C(F)(F)C(F)(F)F`, the outcome is reported as “inactive”.
In the case of `N=C(N)C(F)(F)C(F)(F)C(F)(F)C(F)(F)C(F)(F)C(F)(F)C(F)(F)F`, the AC50 is reported as 48.5 µM (active) and the outcome is reported as “inactive”.
In the case of `FC(F)(F)C(F)(F)C(F)(F)C(F)(F)C(F)(F)C(F)(F)CC1CO1` (stereo unspecified), the outcome is reported as “inactive”.
